This note sets out measurements from the supplement of paper PMC4894684.

Structures can show the parent of a compound that is named as a salt. ± gives the standard deviation of the averaged measurements.

This experiment relates to Toxoplasma gondii RH (in HFF). Nature of the experiment: parasite growth relative to the screen mean (all compounds = 100%); higher = less inhibition of parasite growth. To be noted: 5 µM; 72 h; oxygen 21 %. Put shortly: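 Each value is parasite growth expressed against the screen mean, averaged over two screens, where the mean of all compounds = 100%. The screen used 5 µM final compound on confluent human foreskin fibroblasts infected with RH β-Gal–GFP Toxoplasma (MOI 1:5) within 2 h and grown 72 h at 21% O2. Parasite number was measured by a CPRG β-Gal assay against in-plate standard curves.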
The compound `CCCN(C/C=C/I)C1CCc2cccc(O)c2C1` (stereo not drawn) [8-Hydroxy-PIPAT oxalate] came in with a parasite growth of 190 ± 23%.

For `COc1cc2ncn(-c3cc(OCc4ccccc4C(F)(F)F)c(C(N)=O)s3)c2cc1OC`, the parasite growth worked out at 93.1 ± 20%.

Compound `COc1cc2nc(N3CCN(C(=O)C4CCCO4)CC3)nc(N)c2cc1OC` (stereo not drawn) [Terazosin hydrochloride] had a parasite growth of 122 ± 12%.

In turn, `CC1(CN2CCC(n3c(=O)[nH]c4ccccc43)CC2)OCc2ccccc2-n2cccc21` (stereo not drawn) displayed a parasite growth of 113 ± 47%.

The compound `CCCC(=O)Nc1ncnc2c1ncn2[C@@H]1O[C@@H]2COP(=O)(O)O[C@H]2[C@H]1OC(=O)CCC` [Dibutyryl-cAMP, sodium salt] had a parasite growth of 125 ± 23%.

In turn, `CCc1c2c(nc3ccc(O)cc13)-c1cc3c(c(=O)n1C2)COC(=O)[C@]3(O)CC` had a parasite growth of 110.2 ± 0.25%.

`CC(C)NCC(O)COc1ccc(CC(N)=O)cc1` (racemic) [(RS)-Atenolol] yielded a parasite growth of 103 ± 7.6%.

In the case of `COCCNC(=O)COc1ccc(OCCNC[C@H](O)COc2ccccc2)cc1` [ZD 7114 hydrochloride], the parasite growth worked out at 123 ± 7%.

Compound `COC(=O)c1c(-c2cc(OC)c(OC)c(OC)c2)c2ccnc(OCc3ncccn3)c2c(=O)n1Cc1ccnc(C)c1` [T 0156 hydrochloride] gave a parasite growth of 89.9 ± 14%.

`CC(C)(C)c1ccc(/C=C/C(=O)Nc2ccc3c(c2)OCCO3)cc1` displayed a parasite growth of 133.4 ± 1%.

Consider `COc1ccccc1C1(O)CCN(CCCn2c3ccccc3c3ccccc32)CC1` [NNC 05-2090 hydrochloride], for which the parasite growth was < 0%.

Compound `CCCCCCCCCCC(C)(C)C(=O)Nc1c(OC)cc(OC)cc1OC` registered a parasite growth of 27.8 ± 5.4%.

On to `CCc1c2c(nc3ccc(OC(=O)N4CCC(N5CCCCC5)CC4)cc13)-c1cc3c(c(=O)n1C2)COC(=O)[C@]3(O)CC`, for which the parasite growth stood at 59.8 ± 11%.

`Cc1ccc([N+](=O)[O-])cc1S(=O)(=O)N(C)C` gave a parasite growth of 74.2 ± 14%.

Compound `CCCOc1ccc(Br)cc1-c1cc(-c2ccc(Cl)cc2)[nH]c1-c1ccncc1` registered a parasite growth of 37 ± 9%.

Compound `CCC1=C(C)CN(C(=O)NCCc2ccc(S(=O)(=O)NC(=O)N[C@H]3CC[C@H](C)CC3)cc2)C1=O` [Glimepiride] gave a parasite growth of 149 ± 43%.

Turning to `CC(C)c1ccccc1S(=O)(=O)c1cc(N)c2ncccc2c1[N+](=O)[O-]`, the parasite growth amounted to 88.4 ± 2.1%.

The compound `OC(CN1CCC(Cc2ccc(F)cc2)CC1)c1ccc(Cl)cc1` (stereo not drawn) [Eliprodil] returned a parasite growth of 93.6 ± 21%.

As for `CCc1ccc(OCc2ccccc2C(=O)Nc2ccc3nc(C)cc(N)c3c2)cc1`, the parasite growth was < 0%.

As for `CNC(=O)[C@@H](Cc1ccccc1)N(C)C(=O)[C@@H](Cc1ccc2ccccc2c1)N(C)C(=O)/C=C/CC(C)(C)N` [Tabimorelin], the parasite growth came out at 135 ± 20%.

The compound `CC(O)(C(=O)Nc1ccc(S(=O)(=O)c2ccccc2)cc1)C(F)(F)F` (stereo not drawn) yielded a parasite growth of 59.3 ± 19%.

For the compound `CN1C(C(=O)Nc2ccccn2)=C(O)c2ccccc2S1(=O)=O` [Piroxicam], the parasite growth was determined as 153 ± 34%.

Take `COC(=O)/C=C/c1cccc(N(Cc2ccc(-c3ccc(N(C)C)cc3)cc2)C(=O)C2CCCCC2)c1` [Fexaramine]: the parasite growth was determined as 159 ± 7.7%.

As for `O=C(NCCNCC(O)COc1ccc(O)cc1)N1CCOCC1` (stereo not drawn) [Xamoterol hemifumarate], the parasite growth was 117 ± 12%.

`CN(C)c1nc(N)c(C(=O)Nc2cccnc2)nc1Cl` [ACDPP hydrochloride] returned a parasite growth of 88.7 ± 3%.

`Cc1c[nH]c(=O)n(CCCN2CCN(c3ccccc3OCC(F)(F)F)CC2)c1=O` showed a parasite growth of 116 ± 6.9%.

Consider `OCCN(CCO)c1nc(N2CCCCC2)c2nc(N(CCO)CCO)nc(N3CCCCC3)c2n1` [Dipyridamole], for which the parasite growth was found to be 142 ± 1.7%.

`CC(=O)N[C@@H](Cc1c[nH]c2ccccc12)C(=O)OCc1cc(C(F)(F)F)cc(C(F)(F)F)c1` displayed a parasite growth of 108 ± 52%.

As for `c1ccc(N2CCN(Cc3nc4ccccc4[nH]3)CC2)nc1` [ABT 724 trihydrochloride], the parasite growth worked out at 98.1 ± 12%.

Consider `Nc1nc2c(ncn2COCCO)c(=O)[nH]1` [Acyclovir], for which the parasite growth is 124 ± 28%.

`CCN(CC)CCOC(=O)C1(c2ccc([N+](=O)[O-])cc2)CCCC1` [Nitrocaramiphen hydrochloride] registered a parasite growth of 99.3 ± 34%.

`O=C(O)/C=C/c1ccc(Cn2ccnc2)cc1` [Ozagrel hydrochloride] gave a parasite growth of 119 ± 3.2%.

`N#Cc1c(O)c2c(-c3ccc(-c4ccccc4O)cc3)csc2[nH]c1=O` showed a parasite growth of 131 ± 14%.

`COc1ccccc1N1CCN(CCCCN2C(=O)c3ccccc3C2=O)CC1` [NAN-190 hydrobromide] showed a parasite growth of 133 ± 11%.

`CC(=N)NCCCC[C@H](N)C(=O)O` [L-NIL hydrochloride] returned a parasite growth of 130 ± 15%.

For the compound `COc1ccc([C@@H]2Sc3ccccc3N(CCN(C)C)C(=O)[C@@H]2OC(C)=O)cc1` [Diltiazem hydrochloride], the parasite growth came out at 94.4 ± 43%.

On to `CS(=O)(=O)CCNCc1nc(-c2ccc3ncnc(Nc4ccc(OCc5cccc(F)c5)c(Cl)c4)c3c2)cs1`, for which the parasite growth is 63.4 ± 19%.

`CCS(=O)(=O)N(C)[C@H]1c2cc(C#N)ccc2OC(C)(C)[C@@H]1O` [(-)-[3R,4S]-Chromanol 293B] came in with a parasite growth of 121 ± 9.2%.
